In the library only some 3.7% were active in any assay of this set; here they are far more common.
ATXN2 expr inh – inhibitors of ATXN2 expression; AID 1745845; 0.72% of 360,000 active; Potency, µM (top dose mostly 57 µM), inactives show at the top dose activity change, negative = inhibition, hits mostly inhibitors; HEK-293 ATXN2-luciferase reporter, luminescence, 24 h; further: on the % scale 0 is the no-effect control and ±100 the full control effect; nearly all actives have a fitted effect of over 55% in size
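qHTS (up to 57 uM final) was run with 24 h compound exposure of reporter cells at 37 °C. Each well was multiplexed: SteadyGlo luminescence measured ATXN2-luciferase expression after a fluorogenic Gly-Phe-AFC viability readout (25 uM final).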
GLP1R inv ag – inverse agonists of human GLP-1 receptor; P43220; HEK293 GLP-1R CRE-luciferase, luminescence, 24 h; GLP-1R form is constitutively active; Potency, µM (doses to about 38.3 µM), inactives show at the top dose activity change, negative = inhibition, actives largely listed as inhibitors; 1.6% of 410,000 active; further: on the % scale 0 is the no-effect control and ±100 the full control effect; nearly all actives have a fitted effect of over 55% in size
Target sequence (P43220 whole entry, looked up): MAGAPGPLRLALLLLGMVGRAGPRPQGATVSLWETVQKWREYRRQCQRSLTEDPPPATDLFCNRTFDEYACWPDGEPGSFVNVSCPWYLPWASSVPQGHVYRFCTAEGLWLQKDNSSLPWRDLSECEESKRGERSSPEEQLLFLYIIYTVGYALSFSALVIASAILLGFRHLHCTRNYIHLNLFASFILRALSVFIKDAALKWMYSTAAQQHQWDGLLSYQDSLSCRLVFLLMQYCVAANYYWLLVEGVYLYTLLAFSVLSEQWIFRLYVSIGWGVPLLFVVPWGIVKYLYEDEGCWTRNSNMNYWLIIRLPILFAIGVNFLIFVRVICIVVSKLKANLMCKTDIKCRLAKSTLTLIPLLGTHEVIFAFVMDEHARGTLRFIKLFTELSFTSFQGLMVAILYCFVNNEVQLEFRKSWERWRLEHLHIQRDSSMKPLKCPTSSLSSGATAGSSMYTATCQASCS
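Constitutively active GLP-1R drives a cAMP-responsive luciferase in stably transfected HEK293 cells; test compounds are added after overnight (12 h) attachment and left 24 hr, and signal loss in luminescence marks inhibition.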
HepG2 tox – HepG2 cytotoxicity, counter-screen for TGF-b inhibitors; HepG2 CAGA-GFP viability, ATP luminescence, 18 h; Potency, µM (highest dose often 46.1 µM), inactives show at the top dose activity change, negative = cytotoxicity, hits mostly cytotoxic; 0.76% of 410,000 active; AID 588856
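HepG2 CAGA-GFP cells (1000/well, DMEM with 1% FBS) received compound, then TGF-beta at 500 pg/mL final, and were incubated 18 hours at 37 degrees C. Viability was read by CellTiter-Glo luminescence. Media-only wells were set as complete cell-killing and DMSO as no toxicity.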
ATXN viability – reduces viability in counter-screen for ATXN expression inhibitors. Potency, µM (top dose mostly 56.7 µM), usual class: cytotoxic. S2 cells (HEK-293 line with an ATXN2-luciferase reporter) viability, CellTiter-Fluor protease fluorescence, 24 h. 0.49% of 400,000 active. AID 651635; further: nearly all actives have a fitted effect of over 40% in size
TGFb inhibitor – inhibitors of TGF-b signaling | Potency, µM (highest dose often 46.1 µM), for the others: top-dose activity, negative = inhibition, most hits filed as inhibitors | AID 588855 | HepG2 CAGA-GFP TGF-b/SMAD3 reporter, GFP fluorescence, 18 h; TGF-beta stimulated, 500 pg/mL final | 1.2% of 410,000 active; further: on the % scale 0 is the no-effect control and ±100 the full control effect; nearly all actives have a fitted effect of over 65% in size
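First, reporter cells (HEPG2 CAGA-GFP) rested 2 h at 37 degrees C. Next, compounds were pinned in and TGF-beta added to 500 pg/mL final. After 18 h, GFP was imaged per cell and summed per well.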
GLP-1R agonist – GLP-1 receptor (human) agonism; P43220; HEK293 GLP-1R CRE-luciferase, luminescence, 4-6 h; cells express a hypersensitive GLP-1R form; Potency, µM (highest dose often 45.6 µM), for the others: top-dose activation, most hits filed as activators; 0.007% of 380,000 active; AID 624172; further: % of control where 0% means no effect
An asterisk follows results filed as active; i = inactive; u = inconclusive; x = no result given. The call rests on the fitted dose curve; in most records, active means well fitted curve in the direction sought with a large enough effect; inconclusive means small, poorly fitted or top-dose-only effect, or another doubt; inactive means no such curve, though single readings can be large; an effect the other way counts as inactive or inconclusive. Potency means the concentration at half of the fitted maximal effect.

SMILES	ATXN2 expr inh	GLP1R inv ag	HepG2 tox	ATXN viability	TGFb inhibitor	GLP-1R agonist
CNC(=S)N/N=C(\C)c1ccc2c(c1)OCO2	x	10µM*	2%	x	-1%	2%
CCC(C)(C)C1CCC2(CC1)NC(=O)N(CC(=O)NC(C)CCc1ccccc1)C2=O (stereo not drawn)	-6%	3.5µM*	-23%	i	4%	6%
C/C=C/C(=O)[C@@H](C)[C@@H](/C=C/C[Si](C)(C)C)c1ccccc1	x	x	4%	x	-9%	x
CN(C)/[N+]([O-])=N/Oc1ccc([N+](=O)[O-])cc1C(F)(F)F	x	x	-33%	x	-1%	x
CC(C)c1ccc(/C=C(\C#N)c2nc(-c3ccc(O)cc3)cs2)cc1	u	-12%	18µM*	i	u	x
CC1=C(C(=O)O)N2C(=O)[C@@H](NC(=O)[C@H](N)C3=CCC=CC3)[C@H]2SC1	11%	x	x	i	x	-5%
Nc1nc(N)c2nc(-c3cccc(O)c3)c(-c3cccc(O)c3)nc2n1	24µM*	x	x	x	x	x
Cc1ccc(CN2C(=O)C(O)(c3c[nH]c4ccccc34)c3cc(Cl)ccc32)cc1 (stereo not drawn)	u	u	13µM*	i	2.8µM*	-8%
O=C(NCCC1=CCCCC1)C1CCCN(S(=O)(=O)c2cccc3cccnc23)C1 (stereo not drawn)	u	7.9µM*	-27%	u	u	1%
CC1(C(=O)NCc2ccc(F)c(F)c2)Cc2c(-c3cccc(C(F)(F)F)c3)ccnc2O1 (stereo not drawn)	-14%	10µM*	-20%	i	u	-1%
CC(=O)N(Cc1cccnc1)c1nc2c(F)cc(F)cc2s1	x	1%	-20%	x	-21%	x
COc1cc(=O)n2c(c1C(=O)N(C)Cc1nccs1)CCN(Cc1cccc(F)c1F)CC2	x	x	x	i	x	x
CCOc1ccc(Oc2ccc(Cl)cc2NC(=O)C2=COCCO2)cc1	-17%	10µM*	-14%	i	-19%	14%
Cc1ccc(CCNS(=O)(=O)c2cc(-c3cc(C)no3)ccc2C)cc1	x	-24%	-17%	x	u	x
COc1cc(/C=C2\SC(=O)NC2=O)ccc1Oc1ccc([N+](=O)[O-])cc1[N+](=O)[O-]	-12%	25%	-20%	i	u	2%
O=C(/C=C/c1cccs1)c1cc(Br)ccc1OC(=O)N1CCOCC1	u	u	11µM*	i	-4%	-9%
CNc1ccc(Cl)nn1	4%	10%	-3%	i	-3%	5%
CCOC(=O)[C@H]1[C@H]2COc3ccc(C)cc3[C@@H]2N2C(=O)c3cc(F)c(F)cc3NC(=O)[C@@]12C	-8%	u	-15%	i	0%	0%
Cc1nnc(N2CCN(c3ccc(Cl)cc3)CC2)c2c1nnn2Cc1ccc(F)cc1	16%	32%	-4%	i	1%	x
CN1/C(=C\C=N\O)C(C)(C)c2ccccc21	14%	-8%	-7%	i	-18%	5%
O=C(NC(c1ccc(-c2ccccc2)cc1)c1cnccn1)C1CCN(Cc2ccc(Oc3ccccc3)cc2)CC1 (stereo not drawn)	u	4µM*	-62%	u	u	1%
CS(=O)(=O)c1nc(-c2ccccc2)cc(C(F)(F)F)n1	u	u	13µM*	x	u	-10%
CCCC(=O)N1CCCC(c2cc(C(=O)Nc3ccccc3)no2)C1 (stereo not drawn)	11µM*	u	10µM*	i	1%	-8%
COc1ccc(CN2CCCC(n3cc(C(=O)N4CCCCC4)nn3)C2)c(OC)c1OC (stereo not drawn)	x	x	x	i	x	x
COc1cccc(-c2cc(C(F)(F)F)n3nc(N)nc3n2)c1	-3%	123%	1%	i	0%	10%
SMILES	ATXN2 expr inh	GLP1R inv ag	HepG2 tox	ATXN viability	TGFb inhibitor	GLP-1R agonist
O=C(NCCc1ccccn1)c1cnn(-c2ncc3c(n2)-c2ccccc2CC3)c1C1CC1	x	x	x	i	x	x
CC1(C(=O)NCc2ccccc2)Cc2c(-c3ccc4c(c3)OCO4)ccnc2O1 (stereo not drawn)	-11%	2.8µM*	7%	u	-16%	10%
CCCCN1CC(c2nc3ccccc3n2CCCCOc2c(C)cccc2C)CC1=O (stereo not drawn)	22µM*	u	-118%	u	u	x
CC(C)NC(=O)CN1C(=O)c2cccnc2Sc2ccccc21	7%	1%	-28%	i	2%	x
CCOc1cccc(C2C=C(c3ccc4c(c3)OCO4)NC(c3ccc(Cl)cc3)N2)c1O (stereo not drawn)	x	x	-49%	x	u	x
O=[N+]([O-])c1ccc(/C=N/n2cnc3ccccc32)s1	u	134%	8.9µM*	x	u	-4%
CCCN1CCC(=O)N(C(CSc2ccc(OC)cc2)c2ccccc2)CC1 (stereo not drawn)	x	x	-17%	x	u	x
Cc1cccc(CSc2nnc(CCCCCNC(=O)OC(C)(C)C)o2)c1	-36%	7.1µM*	-36%	i	u	19%
CCOC(=O)c1ccc(N2C(=O)c3[nH]nc(-c4ccc(OCC)cc4)c3C2c2ccc(OC)cc2OC)cc1 (stereo not drawn)	-5%	-10%	-16%	i	u	-4%
CCCCCCCCCC[n+]1cccc2cc(Cl)ccc21	x	x	-84%	x	u	x
O=C1C(=O)N(C2CCN(C(=O)c3ccccc3F)CC2)CCN1Cc1ccc(F)cc1	10%	1%	0%	i	-9%	x
Cc1ccnc2c1ccc1c(C)ccnc12	5.3µM*	u	16µM*	x	4.5µM*	14%
CC(C)(C)c1ccc(C(=O)Nc2cccnc2)cc1	-9%	u	-21%	u	-11%	-1%
C=CCNc1oc(-c2ccc(-c3ccccc3)cc2)nc1C#N	u	x	-39%	u	10µM*	-1%
CCOC(=O)C1(CCOc2ccccc2)CCN(Cc2cccc(OC)c2OC)CC1	-38%	10µM*	-19%	i	-30%	21%
O=S(=O)(NCC(c1ccccc1)N1CCC(O)CC1)c1ccc(Cl)cc1 (stereo not drawn)	-5%	u	-41%	i	0%	12%
O=C1CSC(c2cn(-c3ccccc3)nc2-c2cc3ccccc3o2)N1Cc1ccccc1 (stereo not drawn)	13%	u	6%	i	-27%	-1%
COc1ccc(Oc2ccc(/C=C/C(=O)c3ccc(O)cc3)cc2[N+](=O)[O-])cc1	22µM*	u	-98%	x	16µM*	-39%

Screening results deposited in PubChem by National Center for Advancing Translational Sciences (NCATS).
